The source of these data is publication PMC7819943, “Rice protein-binding microarrays: a tool to detect cis-acting elements near promoter regions in rice”.

In all, about 35,000 sequences were measured (“fluorescence intensity (a.u.)”: median about 10,000, highest 2% from about 52,000 on). The sample holds the highest values, similar sequences and a random draw of the others, so the mix is not that of the screen.

The assay concerns the target T1, OsWOX13 (Oryza sativa, UniProt Q5QMM3 1-267).
T1 sequence: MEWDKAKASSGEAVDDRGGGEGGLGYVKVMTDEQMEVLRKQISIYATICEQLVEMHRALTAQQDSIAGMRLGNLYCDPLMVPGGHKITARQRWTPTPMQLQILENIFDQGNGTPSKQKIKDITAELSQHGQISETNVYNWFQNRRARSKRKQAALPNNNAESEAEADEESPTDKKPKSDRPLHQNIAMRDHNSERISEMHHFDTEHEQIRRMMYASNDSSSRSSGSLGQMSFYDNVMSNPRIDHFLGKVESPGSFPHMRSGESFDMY
Nature of the assay: protein-binding microarray (RPBM); PBS, 2% BSA, 51.3 ng/ul salmon testes DNA, 50 uM zinc acetate, 200 nM TF, 25 C, 1 h; high values mean tight binding. The settings on record: protein: recombinant; tags: N-terminal polyhistidine and DsRed monomer fusion (pET32a); label: CyDye5-dUTP incorporated in the synthesized complementary strand; 3' TTTTT single-stranded linker to array surface; dsDNA, one strand shown. The method in brief: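 An Axon 4000B scanner gave the binding signal as per-feature fluorescence intensity in arbitrary units. This followed washing of a custom Agilent array that had been incubated for 1 h at 25 °C with 200 nM protein in PBS, 2% BSA, salmon testes DNA and 50 µM zinc acetate. The proteins were transcription factors fused at the N-terminus to polyhistidine and DsRed, expressed in E. coli BL21-CodonPlus and purified on Ni–NTA.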
Take “AAAATTAAATGCGATCAATCAGAGCCGTCCATATCTCTGCCGGAGTCACCTAGTGCAG”: the binding signal was 33400 fluorescence intensity (a.u.).
Regarding “ATTTGATTGAATGTAGAGATTCTTGTAATAGGATTCTTTGCGGAGTCACCTAGTGCAG”, the binding signal is 64700 fluorescence intensity (a.u.).
With “CACTTAACTGAACACTTACTTCTCGGTGACAAGTGAAATGCGGAGTCACCTAGTGCAG”, the binding signal is 10800 fluorescence intensity (a.u.).
For “CCTTGCAATCATTCATCAGAGGAGGAGTTCTACAGTGATGCGGAGTCACCTAGTGCAG”, the binding signal is 3760 fluorescence intensity (a.u.).
Turning to “CGTTTCTGATTTGATTCTTCCAAATTTTGGGTTCCTGATTCGGAGTCACCTAGTGCAG”, the binding signal is 24800 fluorescence intensity (a.u.).
To “GTTTATTTATAATTATATTATATTAATATTGTTTGAAAATCGGAGTCACCTAGTGCAG” belongs 8200 fluorescence intensity (a.u.); to “GTTGATGATGTGGCTTCTTGCTTGTCTTGCTTTATAGGAGCGGAGTCACCTAGTGCAG”, 5720 fluorescence intensity (a.u.); to “CTAATTGGCAAATTAAACAAAGAAGAAGAGGAAAGGAAGGCGGAGTCACCTAGTGCAG”, 44700 fluorescence intensity (a.u.).
Regarding “GATGTGACTGAAAAGTTGTATGTGTATGACAGGTTGATGTCGGAGTCACCTAGTGCAG”, the binding signal was 8260 fluorescence intensity (a.u.).
“TTAAGATAGAGGAAACATTGATTGTATGCATGCTATATATCGGAGTCACCTAGTGCAG”: the binding signal was 3750 fluorescence intensity (a.u.).
Take “TTGATGTGCAATAATTAACGAGAGAAGAGTTTTCCCATAGCGGAGTCACCTAGTGCAG”: the binding signal is 10300 fluorescence intensity (a.u.).
For the sequence “CTTTATAAATTGTGTCATCTACTCATGTGTGGTAGGTCAACGGAGTCACCTAGTGCAG”, the binding signal is 5450 fluorescence intensity (a.u.).
In the case of “GACTAAATTTTAATCCCTATCACATCGGATATTTGACACTCGGAGTCACCTAGTGCAG”, the binding signal was 7230 fluorescence intensity (a.u.).
Regarding “GGGTGATATAAATTAGGAGGTGATAATAATTATTTCTTGGCGGAGTCACCTAGTGCAG”, the binding signal is 26700 fluorescence intensity (a.u.).
As to “AAGATAGATAGATTCATCGCGATCGATCGAGCGGGAGGTACGGAGTCACCTAGTGCAG”, the binding signal was 22500 fluorescence intensity (a.u.).
Take “ACGTAATTATAATTATTTTATTGTGAGTTGTTTTATTACTCGGAGTCACCTAGTGCAG”: the binding signal is 26500 fluorescence intensity (a.u.).
For “GGCTTCCTTAATTGTACATGTCTCTCTTCATTCTGCTGCACGGAGTCACCTAGTGCAG”, the binding signal was 5930 fluorescence intensity (a.u.).
As for “GATGCCATCTAATTTTAAATGATGATGTGGAGAAGAGAGTCGGAGTCACCTAGTGCAG”, the binding signal is 7100 fluorescence intensity (a.u.).
As to “TATTAATTGATGCGATTTAAATTATCTTTGGTCTTGATGTCGGAGTCACCTAGTGCAG”, the binding signal is 50000 fluorescence intensity (a.u.).
With “AACTTAATTAAATTTAAAGCAGTTTGATTTTGACTAAAGTCGGAGTCACCTAGTGCAG”, the binding signal is 31800 fluorescence intensity (a.u.).
For the sequence “CATGATTGCTCATCTTTGTATTAAAAGAAATAATTTATGTCGGAGTCACCTAGTGCAG”, the binding signal is 53500 fluorescence intensity (a.u.).
For the sequence “ATTTGTCTAGTACTCCTAATTGGTACATCGACGATCTGCGCGGAGTCACCTAGTGCAG”, the binding signal is 6670 fluorescence intensity (a.u.).
With “CAAAATTTGAAGTTTGATTGAAATTGGTACGATGTGATGGCGGAGTCACCTAGTGCAG”, the binding signal is 62400 fluorescence intensity (a.u.).
As to “AATTGATTGGACTCCACCAACATTAAAATAGTTGTTGATGCGGAGTCACCTAGTGCAG”, the binding signal was 56400 fluorescence intensity (a.u.).
“ACTATCGTAGGTAGCCAATCAATTTAACATTTCACTCAAGCGGAGTCACCTAGTGCAG”: the binding signal is 3630 fluorescence intensity (a.u.).
In the case of “AGTTATGTAATTGGATCATGAGTAGATATACATGTGTGCTCGGAGTCACCTAGTGCAG”, the binding signal was 29300 fluorescence intensity (a.u.).
As to “TACTCTGATTTTGTCCATTACCAGCTGCAAATGGACCAGCCGGAGTCACCTAGTGCAG”, the binding signal was 19300 fluorescence intensity (a.u.).
In the case of “GCCGGGAGGGAGGGAGGGAGGGAGGGAGGGAGACCCCGCACGGAGTCACCTAGTGCAG”, the binding signal is 9960 fluorescence intensity (a.u.).
Regarding “AGCAAATTTAAATTTGATAGTATAGAATTGGTTCTGAGGTCGGAGTCACCTAGTGCAG”, the binding signal is 52400 fluorescence intensity (a.u.).
To “TAGATACGAAAATTAATTGGAATTTTGGATTTGGATGGGACGGAGTCACCTAGTGCAG” belongs 24500 fluorescence intensity (a.u.); to “TTAACATGTAATCAATTAAATACTAATTATTATAAACGTGCGGAGTCACCTAGTGCAG”, 53100 fluorescence intensity (a.u.); to “ATGTCGACATACGTAATTAATGTACACTCAGAACATGTCGCGGAGTCACCTAGTGCAG”, 4870 fluorescence intensity (a.u.).
In the case of “ATAATAATTAGTCATAAAGACAAGTGCTTATGCCCACTTACGGAGTCACCTAGTGCAG”, the binding signal was 16700 fluorescence intensity (a.u.).
The same measure for “TTGACTTGTACATAGTAATGATTGGCAGGTAATGACGTACCGGAGTCACCTAGTGCAG”: 24100 fluorescence intensity (a.u.).
As to “GAGAGACGGTTTAATCAAGGAGCAGTTGATGGGAGAGGCGCGGAGTCACCTAGTGCAG”, the binding signal is 4550 fluorescence intensity (a.u.).
In the case of “TTAATTAACTCAGCTTCTAGTTCATATGACTCTTGCTAATCGGAGTCACCTAGTGCAG”, the binding signal was 8400 fluorescence intensity (a.u.).
As to “GCGGATTGGTTGCCTGACCCTCCTCCTCCTCCTCCTCCTCCGGAGTCACCTAGTGCAG”, the binding signal was 8490 fluorescence intensity (a.u.).
For “TCTCTTCCTTGCTGTGGTGGCGGCGGGCGGGAGGGCGGCGCGGAGTCACCTAGTGCAG”, the binding signal is 12700 fluorescence intensity (a.u.).
The same measure for “AGAAATTGTGTGATTTATTGTAGTGTGTAGAAATTTATAGCGGAGTCACCTAGTGCAG”: 11700 fluorescence intensity (a.u.).
With “TGCTTAATTAATTATGTGCTAATGAGGTCTTTCATTTTACCGGAGTCACCTAGTGCAG”, the binding signal is 56100 fluorescence intensity (a.u.).
For the sequence “AGTGTAATTAACTTTCTTCTTCTCTCCAACTGCTTCAGCTCGGAGTCACCTAGTGCAG”, the binding signal is 11200 fluorescence intensity (a.u.).
Take “ACTGATTGCTGTTGGTCATTCCCGGGCCAGTCCCCACTCCCGGAGTCACCTAGTGCAG”: the binding signal was 52400 fluorescence intensity (a.u.).
As to “ATCACCGACTAATTAATTAATTAATTAATCATCCTTGATTCGGAGTCACCTAGTGCAG”, the binding signal is 38800 fluorescence intensity (a.u.).
To “CTCAGCCTGATTAATCGGAGATAATGAGTCTACGAATTTGCGGAGTCACCTAGTGCAG” belongs 9790 fluorescence intensity (a.u.).
For “AATGACTGATTAATTAGGCTTAATAAATTCATCTCGCAGTCGGAGTCACCTAGTGCAG”, the binding signal is 59600 fluorescence intensity (a.u.).
For the sequence “TTGCAAATAATTTGGAAAGGTAATATGAGCTACAGCTGTGCGGAGTCACCTAGTGCAG”, the binding signal was 7080 fluorescence intensity (a.u.).
The same measure for “GCTTAATTGGTTAGTGGACTAGTATATAGTAGTACTGTATCGGAGTCACCTAGTGCAG”: 46500 fluorescence intensity (a.u.); for “TACGCCTGATTGGATCCCCACCCCTATCTCCACTGACTGTCGGAGTCACCTAGTGCAG”: 34100 fluorescence intensity (a.u.); for “TAATACTTAATTAATTATATGCTAAATGCTTCTTCGTTTTCGGAGTCACCTAGTGCAG”: 27300 fluorescence intensity (a.u.).
Regarding “GAGCAATTAGGCTTAAAAGATTCGTCTCGCAAATTAGTCGCGGAGTCACCTAGTGCAG”, the binding signal was 3540 fluorescence intensity (a.u.).
Turning to “AATTGATGATGAAATAATGAATGATATTTGACAAGGAGCTCGGAGTCACCTAGTGCAG”, the binding signal is 17300 fluorescence intensity (a.u.).
Regarding “AACCGAAAATTATTATTTTAATCGGCGTGGTGTCCACTGGCGGAGTCACCTAGTGCAG”, the binding signal was 4880 fluorescence intensity (a.u.).
With “TGTTTGCGATTGATTTGTACTACACAGTGGGTGCTTCTCCCGGAGTCACCTAGTGCAG”, the binding signal is 35300 fluorescence intensity (a.u.).
To “ATAAATTTATAGGTAAAACTTTTATATAGATGTTCTTGGTCGGAGTCACCTAGTGCAG” belongs 15300 fluorescence intensity (a.u.).
To “CTTGATTTATTGATTGATTAATAAAACATTTTATTTCCAACGGAGTCACCTAGTGCAG” belongs 56900 fluorescence intensity (a.u.).
